# Measured values: PubChem BioAssay (EPA / NIEHS)
# Activity calls are given as the source filed them. The calls were made as follows: active = hit-call score of the fitted dose curve at least 0.9, where 1 is the maximum; inactive = score below 0.9.
# How the values were obtained:
# [1] = ATG_AP_1_CIS: Attagene CIS-FACTORIAL HepG2 Assay for human Activator Protein 1 (AP-1) (AID 2282931); conditions: HepG2 Attagene cis-factorial AP-1 reporter mRNA; actives raise or lower the signal
# Method in brief: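 Multiplexed HepG2 reporter assay, 24 h dosing. mRNA induction detected by RT-PCR plus capillary electrophoresis. Activity fitted in both directions against DMSO.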
# [2] = ATG_AP_2_CIS: Attagene CIS-FACTORIAL HepG2 Assay for human Activator Protein 2 (AP-2) (AID 2282932); conditions: HepG2 AP-2 cis-reporter, Attagene transcription factor profiling; actives raise or lower the signal
# Method in brief: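 HepG2, transient MRTU transfection, cis-regulated reporters; 24 h compound exposure; RNA isolated, RT-PCR, 6-FAM labelling, HpaI digest, CE fluorescence. DMSO = negative control/baseline, bidirectional fit.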
# [3] = ATG_BRE_CIS: Attagene CIS-FACTORIAL HepG2 Assay for human Bone Morphogenetic Protein (BMP) Response Element (BRE) (AID 2282933); conditions: HepG2 BMP response element reporter, Attagene transcription factor profiling; actives raise or lower the signal
# Method in brief: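 A HepG2 multiplex reporter system measured inducible reporter mRNA 24 h post-dosing. Detection: RT-PCR, 6-FAM primer extension, HpaI digestion, capillary electrophoresis. Activity fitted bidirectionally relative to DMSO.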
# [4] = molecular target: Transcription factor E2F1 (Homo sapiens) (UniProt Q01094); assay: ATG_E2F_CIS: Attagene CIS-FACTORIAL HepG2 Assay for human E2F Transcription Factor 1 (AID 2282935); conditions: HepG2 Attagene cis-reporter, E2F reporter RNA transcripts; actives raise or lower the signal
# Method in brief: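 Cis-element reporter mRNA induction in transiently transfected HepG2, 24 h exposure. Activity fitted in both directions relative to DMSO negative control.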
# [5] = ATG_E_Box_CIS: Attagene CIS-FACTORIAL HepG2 Assay for human Enhancer Box (E-box) (AID 2282936); conditions: HepG2 E-box cis-reporter transcription, actives raise or lower the signal
# Method in brief: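 Cells: HepG2 (human liver), transient MRTU transfection. Exposure 24 h. RNA → oligo(dT) RT → PCR → 6-FAM label → HpaI → CE. Activity fitted both directions relative to DMSO.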
# [6] = ATG_M_19_CIS: Attagene CIS-FACTORIAL HepG2 Assay for M19 Transcription Factor (Internal Marker) (AID 2282939); conditions: HepG2 Attagene CIS-FACTORIAL M19 internal marker reporter; actives raise or lower the signal
# Method in brief: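 Chemical-treated HepG2 (24 h) with MRTU constructs; reporter transcripts detected by fluorescent RT-PCR fragment analysis on capillary electrophoresis. Internal background marker, DMSO as baseline.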
# [7] = ATG_Ets_CIS: Attagene CIS-FACTORIAL HepG2 Assay for human Erythroblast Transformation Specific (ETS) (AID 2282941); conditions: HepG2 ETS cis-reporter transcription, actives raise or lower the signal
# Method in brief: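 Human HepG2 hepatoma cells were transiently transfected with promoter-driven reporter constructs and treated for 24 hours. Reporter transcripts were quantified by RT-PCR with fluorescent primer extension; bidirectional curve fitting used DMSO as reference.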
# [8] = molecular target: Hepatocyte nuclear factor 3-beta (Homo sapiens) (UniProt Q9Y261); assay: ATG_FoxA2_CIS: Attagene CIS-FACTORIAL HepG2 Assay for human Forkhead box A2 (FOXA2) (AID 2282942); conditions: HepG2 cis-reporter transcription factor activity, 24 h; actives raise or lower the signal
# Method in brief: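 Reporter transcript induction is measured by fluorescence after capillary electrophoresis of RT-PCR products from HepG2 cells exposed 24 h. Cis-regulated reporter units report endogenous factor activity; curves fitted both directions against DMSO.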
# [9] = ATG_FoxO_CIS: Attagene CIS-FACTORIAL HepG2 Assay for human Forkhead box O (FoxO) (AID 2282943); conditions: HepG2 Attagene cis-reporter, FoxO element, mRNA; actives raise or lower the signal
# Method in brief: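 Endogenous transcription factor activity read from multiplexed cis-promoter reporter transcripts in transiently transfected HepG2, 24 h after dosing. Reporter RNA measured via RT-PCR plus capillary electrophoresis of FAM-labeled products; gain or loss relative to DMSO.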
# [10] = ATG_GATA_CIS: Attagene CIS-FACTORIAL HepG2 Assay for human GATA Binding Protein (AID 2282944); conditions: HepG2 GATA cis-element reporter, Attagene multiplex mRNA; actives raise or lower the signal
# Method in brief: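 Transfected cis-reporter HepG2 cells were treated with chemicals for 24 hours. Total RNA was then converted to cDNA, amplified with reporter-specific primers and analysed by fluorescent capillary electrophoresis, using DMSO-treated wells as baseline.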
# [11] = ATG_GLI_CIS: Attagene CIS-FACTORIAL HepG2 Assay for human Zinc Finger Protein GLI1 (AID 2282945); conditions: HepG2, Attagene cis-factorial reporter mRNA, GLI element; actives raise or lower the signal
# Method in brief: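 Bidirectional curve fits relative to DMSO, using reporter mRNA levels from RT-PCR plus capillary electrophoresis. Cells were HepG2 transiently carrying cis-regulated reporter constructs, harvested 24 h after dosing.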
# [12] = ATG_ISRE_CIS: Attagene CIS-FACTORIAL HepG2 Assay for human Interferon Regulatory Factor 1 (IRF1) binding to an Interferon-Stimulated Response Element (ISRE) (AID 2282948); conditions: HepG2 ISRE cis-reporter (Attagene), mRNA transcription readout; actives raise or lower the signal
# Method in brief: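 Cell-based cis-reporter assay; HepG2; 24 h exposure; reporter mRNA by RT-PCR plus capillary electrophoresis fluorescence; activity in either direction scored relative to DMSO.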
# [13] = ATG_M_06_CIS: Attagene CIS-FACTORIAL HepG2 Assay for M06 Transcription Factor (Internal Marker) (AID 2282950); conditions: HepG2 Attagene CIS-FACTORIAL M06 internal marker reporter; actives raise or lower the signal
# Method in brief: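 Cells (HepG2, transiently carrying cis-driven reporter units) receive chemical for 24 h before RNA isolation. Reporter cDNA is PCR-amplified, FAM-labelled by primer extension, HpaI-digested and sized on a capillary analyser.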
# [14] = ATG_M_61_CIS: Attagene CIS-FACTORIAL HepG2 Assay for M61 Transcription Factor (Internal Marker) (AID 2282937); conditions: HepG2 Attagene CIS-FACTORIAL M61 internal marker reporter; actives raise or lower the signal
# Method in brief: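 Endogenous transcription factor activity in HepG2 is read through transiently transfected cis-element reporter units. After 24 h dosing, RNA undergoes reverse transcription, PCR and primer extension with 6-FAM before capillary electrophoresis; DMSO-referenced bidirectional fit.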
# [15] = ATG_EGR_CIS: Attagene CIS-FACTORIAL HepG2 Assay for human Early Growth Response 1 (EGR1) (AID 2282938); conditions: HepG2 Attagene CIS-FACTORIAL EGR reporter mRNA; actives raise or lower the signal
# Method in brief: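 Activity is taken as induction or loss of reporter mRNA versus DMSO, fitted bidirectionally. Transcripts from cis-regulated reporter units in transiently transfected HepG2 were measured after 24 h by RT-PCR with capillary electrophoresis.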
# [16] = ATG_ERE_CIS: Attagene CIS-FACTORIAL HepG2 Assay for Estrogen Response Element (ERE) (AID 2282940); conditions: HepG2 ERE cis-reporter, Attagene RNA transcript; actives raise or lower the signal
# Method in brief: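 Human liver cells (HepG2) bearing transiently transfected, promoter-regulated reporter units were exposed 24 h. Reporter mRNA induction was detected by capillary electrophoresis of labelled RT-PCR products and fitted bidirectionally to DMSO.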
# [17] = molecular target: Bile acid receptor (Homo sapiens) (UniProt Q96RI1); assay: ATG_IR1_CIS: Attagene CIS-FACTORIAL HepG2 Assay for human Nuclear Receptor Subfamily 1 Group H Member 4 (NR1H4), IR1 submotif (AID 2282946); conditions: IR1 reporter transcription, actives raise or lower the signal
# Method in brief: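 Cells (human HepG2) carry transiently transfected cis-promoter reporter transcription units. Compounds are incubated 24 h, total RNA is reverse-transcribed and amplified, and labelled fragments are resolved by capillary electrophoresis. Curves use DMSO as baseline.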
# [18] = ATG_GRE_CIS: Attagene CIS-FACTORIAL HepG2 Assay for human Glucocorticoid Response Elements (GRE) (AID 2282947); conditions: HepG2 GRE cis-reporter, Attagene multiplex mRNA; actives raise or lower the signal
# Method in brief: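 Transient MRTU transfection of human HepG2 liver cells; cis-regulated reporters report endogenous factors. 24 h dosing → RNA isolation → RT-PCR → 6-FAM primer extension → HpaI cut → CE fragment analysis. Bidirectional fit, DMSO negative control.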
# [19] = ATG_M_32_CIS: Attagene CIS-FACTORIAL HepG2 Assay for M32 Transcription Factor (Internal Marker) (AID 2282949); conditions: HepG2 Attagene cis-factorial M32 reporter, mRNA; actives raise or lower the signal;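 also: background control marker of the multiplexed CIS panel rather than a real target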
# Method in brief: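 HepG2 cells transiently transfected with multiplexed cis-regulated reporter units, dosed 24 h. Reporter mRNA quantified by RT-PCR, 6-FAM labelling, HpaI digestion and capillary electrophoresis; bidirectional fit vs DMSO.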
# Sequence of Hepatocyte nuclear factor 3-beta (Homo sapiens) (Q9Y261 whole entry, looked up): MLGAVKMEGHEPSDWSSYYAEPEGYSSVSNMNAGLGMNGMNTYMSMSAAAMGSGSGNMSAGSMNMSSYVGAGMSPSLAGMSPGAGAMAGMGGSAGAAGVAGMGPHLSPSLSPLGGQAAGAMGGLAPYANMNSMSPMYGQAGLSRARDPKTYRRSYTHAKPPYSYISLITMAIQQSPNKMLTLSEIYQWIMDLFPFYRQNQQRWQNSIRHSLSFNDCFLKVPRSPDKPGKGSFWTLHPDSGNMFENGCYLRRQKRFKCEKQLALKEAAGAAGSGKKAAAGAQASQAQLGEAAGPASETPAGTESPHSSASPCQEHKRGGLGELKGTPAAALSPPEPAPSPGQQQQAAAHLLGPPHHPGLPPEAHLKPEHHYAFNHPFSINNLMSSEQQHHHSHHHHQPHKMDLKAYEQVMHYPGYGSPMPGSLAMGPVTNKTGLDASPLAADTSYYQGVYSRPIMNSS
# Sequence of Transcription factor E2F1 (Homo sapiens) (Q01094 whole entry, looked up): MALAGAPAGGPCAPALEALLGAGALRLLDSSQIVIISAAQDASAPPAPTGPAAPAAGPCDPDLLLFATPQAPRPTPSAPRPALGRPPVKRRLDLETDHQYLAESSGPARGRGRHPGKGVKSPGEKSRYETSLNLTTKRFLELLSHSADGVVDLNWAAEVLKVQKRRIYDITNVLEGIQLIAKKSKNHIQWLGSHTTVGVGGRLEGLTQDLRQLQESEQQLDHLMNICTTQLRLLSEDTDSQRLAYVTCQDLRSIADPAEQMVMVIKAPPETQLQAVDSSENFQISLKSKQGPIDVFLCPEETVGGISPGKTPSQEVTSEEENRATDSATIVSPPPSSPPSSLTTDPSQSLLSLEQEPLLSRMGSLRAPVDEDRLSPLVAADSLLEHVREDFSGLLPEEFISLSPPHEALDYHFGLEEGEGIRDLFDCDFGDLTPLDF
# Sequence of Bile acid receptor (Homo sapiens) (Q96RI1 whole entry, looked up, the tested form may be a part): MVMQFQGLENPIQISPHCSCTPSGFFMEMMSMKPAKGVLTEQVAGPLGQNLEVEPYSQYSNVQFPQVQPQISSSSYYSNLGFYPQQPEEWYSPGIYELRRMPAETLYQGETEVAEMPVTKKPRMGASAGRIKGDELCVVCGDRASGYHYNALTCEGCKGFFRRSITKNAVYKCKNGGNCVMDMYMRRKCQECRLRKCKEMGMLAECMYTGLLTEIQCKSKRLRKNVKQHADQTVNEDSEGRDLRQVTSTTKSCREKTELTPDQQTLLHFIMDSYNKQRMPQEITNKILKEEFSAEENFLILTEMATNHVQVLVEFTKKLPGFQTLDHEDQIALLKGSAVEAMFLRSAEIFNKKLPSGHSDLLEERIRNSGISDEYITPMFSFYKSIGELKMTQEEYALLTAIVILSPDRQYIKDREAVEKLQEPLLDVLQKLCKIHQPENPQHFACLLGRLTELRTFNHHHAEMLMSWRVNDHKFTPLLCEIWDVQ
smiles,measurement,setting,value
O=C(O)CC(O)(CC(=O)O)C(=O)O,outcome,[1],inactive
same,outcome,[2],inactive
same,outcome,[3],inactive
same,outcome,[4],inactive
same,outcome,[5],inactive
same,outcome,[6],inactive
same,outcome,[7],inactive
same,outcome,[8],inactive
same,outcome,[9],inactive
same,outcome,[10],inactive
same,outcome,[11],inactive
same,outcome,[12],inactive
same,outcome,[13],inactive
CCC[CH2][Sn]([Cl])([Cl])[CH2]CCC,outcome,[1],inactive
same,outcome,[2],inactive
same,AC50,[3],316 nM (active)
same,outcome,[4],inactive
same,outcome,[5],inactive
same,outcome,[14],inactive
same,AC50,[15],1240 nM (active)
same,outcome,[6],inactive
same,AC50,[16],312 nM (active)
same,outcome,[7],inactive
same,outcome,[8],inactive
same,AC50,[9],660 nM (active)
same,AC50,[11],1540 nM (active)
same,AC50,[17],1730 nM (active)
same,outcome,[18],inactive
same,AC50,[12],1990 nM (active)
same,outcome,[19],inactive
CNC(=O)O/N=C/C(C)(C)S(C)(=O)=O,outcome,[1],inactive
same,outcome,[2],inactive
same,outcome,[3],inactive
same,outcome,[4],inactive
same,outcome,[14],inactive
same,outcome,[15],inactive
same,outcome,[6],inactive
same,outcome,[16],inactive
same,outcome,[7],inactive
same,outcome,[8],inactive
same,outcome,[9],inactive
same,outcome,[10],inactive
same,outcome,[11],inactive
same,outcome,[18],inactive
same,outcome,[12],inactive
same,outcome,[13],inactive
Nc1nc(N)nc(Cl)n1,outcome,[1],inactive
same,outcome,[2],inactive
same,outcome,[3],inactive
same,outcome,[4],inactive
same,outcome,[5],inactive
same,outcome,[14],inactive
same,outcome,[15],inactive
same,outcome,[6],inactive
same,outcome,[16],inactive
same,outcome,[7],inactive
same,outcome,[8],inactive
same,outcome,[9],inactive
same,outcome,[10],inactive
same,outcome,[11],inactive
same,outcome,[18],inactive
same,outcome,[12],inactive
same,outcome,[19],inactive
same,outcome,[13],inactive
CCCCCCCCCCCCOS(=O)(=O)O,outcome,[1],inactive
same,outcome,[2],inactive
same,outcome,[3],inactive
same,outcome,[4],inactive
same,outcome,[5],inactive
same,outcome,[15],inactive
same,outcome,[6],inactive
same,outcome,[7],inactive
same,outcome,[8],inactive
same,outcome,[9],inactive
same,outcome,[10],inactive
same,outcome,[11],inactive
same,outcome,[18],inactive
same,outcome,[12],inactive
same,outcome,[19],inactive
same,outcome,[13],inactive
